For seven compounds, outcome and AC50 results are on record in PubChem BioAssay (EPA / NIEHS).

“And” between values parts separate entries of the source, which are not always exact repeats. Equal values may be shown once. Some compounds were tested as several samples or in several runs, with calls that do not always agree. The source made the active and inactive calls. Rule for the calls: active = hit-call score of the fitted dose curve at least 0.9, where 1 is the maximum; inactive = score below 0.9.

A short description of assay [1]: BSK_CASM3C_SRB: Viability Assessment in the BioMAP Diversity Plus: CASM3C Assay (AID 2283050).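 Note: cells exposed to compound for 24 h.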 Particulars: primary human coronary artery smooth muscle cells.
Read-out in assay [2]: Thrombomodulin, THBD (gene 7056)
Briefly: BSK_CASM3C_Thrombomodulin: BioMAP Diversity Plus: CASM3C Assay for Thrombomodulin Biomarker Activity (AID 2283051).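 Note: thrombomodulin protein level measured by ELISA 24 h after dosing.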 Particulars: primary human coronary artery smooth muscle cells; actives raise or lower the signal.

Read-out in assay [3]: Tissue Factor, F3 (gene 2152)
In words: BSK_CASM3C_TissueFactor: BioMAP Diversity Plus: CASM3C Assay for Tissue Factor Biomarker Activity (AID 2283052).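 Note: cell surface tissue factor protein level read by ELISA.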 Particulars: primary human coronary artery smooth muscle cells; actives raise or lower the signal.

Read-out in assay [4]: Interferon-gamma inducible Protein 10 (IP10), CXCL10 (gene 3627)
Briefly: BSK_hDFCGF_IP10: BioMAP Diversity Plus: hDFCGF Assay for Interferon-gamma inducible Protein 10 (IP10) Biomarker Activity (AID 2283053). Particulars: primary human foreskin fibroblasts; actives raise or lower the signal. A digest of the protocol: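 Cells: human dermal foreskin fibroblasts. Exposure: 24 h post-dosing. Detection: IP-10 ELISA, with values expressed against DMSO controls and fitted in both directions.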

Read-out in assay [5]: Urokinase-type plasminogen activator receptor (uPAR), PLAUR (gene 5329)
Briefly: BSK_CASM3C_uPAR: BioMAP Diversity Plus: CASM3C Assay for Urokinase-type plasminogen activator receptor (uPAR) Biomarker Activity (AID 2283054).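 Note: cell-surface uPAR protein level quantified by ELISA.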 As to conditions: primary human coronary artery smooth muscle cells; actives raise or lower the signal.

Read-out in assay [6]: Vascular cell adhesion molecule 1 (VCAM1), VCAM1 (gene 7412)
Briefly: BSK_CASM3C_VCAM1: BioMAP Diversity Plus: CASM3C Assay for Vascular cell adhesion molecule 1 (VCAM1) Biomarker Activity (AID 2283055).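 Note: VCAM-1 protein level quantified by ELISA on the cells.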 As to conditions: primary human coronary artery smooth muscle cells; actives raise or lower the signal.

Read-out in assay [7]: Collagen III, COL3A1 (gene 1281)
Briefly: BSK_hDFCGF_CollagenIII: BioMAP Diversity Plus: hDFCGF Assay for Collagen III Biomarker Activity (AID 2283056). As to conditions: primary human foreskin fibroblasts; actives raise or lower the signal. A digest of the protocol:
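Cells: human foreskin fibroblasts, primary. Dosing followed by 24 h incubation, then ELISA for collagen III. Both increases and decreases scored relative to DMSO.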

Read-out in assay [8]: Epidermal growth factor receptor (EGFR), EGFR (gene 1956)
In words: BSK_hDFCGF_EGFR: BioMAP Diversity Plus: hDFCGF Assay for Epidermal growth factor receptor (EGFR) Biomarker Activity (AID 2283057). As to conditions: primary human foreskin fibroblasts; actives raise or lower the signal. A digest of the protocol: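 Dosing human primary skin fibroblasts, then measuring surface EGFR by ELISA at 24 h, gives the endpoint; gains and losses relative to DMSO were fitted in both directions.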

Read-out in assay [9]: Interleukin-8 (IL8), CXCL8 (gene 3576)
Briefly: BSK_hDFCGF_IL8: BioMAP Diversity Plus: hDFCGF Assay for Interleukin-8 (IL8) Biomarker Activity (AID 2283058). Particulars: primary human foreskin fibroblasts; actives raise or lower the signal. The gist of the method:
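IL-8 levels from compound-treated primary human fibroblasts were read by ELISA at 24 h, with DMSO serving as baseline for bidirectional fitting.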

Read-out in assay [10]: Macrophage colony-stimulating factor (MCSF), CSF1 (gene 1435)
Briefly: BSK_hDFCGF_MCSF: BioMAP Diversity Plus: hDFCGF Assay for Macrophage colony-stimulating factor (MCSF) Biomarker Activity (AID 2283060). Particulars: primary human foreskin fibroblasts; actives raise or lower the signal. The gist of the method: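 M-CSF levels, determined by ELISA, are taken at 24 h after dosing human skin fibroblasts. Responses in either direction are fitted with DMSO serving as the baseline.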

A short description of assay [11]: BSK_hDFCGF_SRB: Viability Assessment in the BioMAP Diversity Plus: hDFCGF Assay (AID 2283061).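 Note: cells exposed to compound for 24 h before the read.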 As to conditions: primary human foreskin fibroblasts. A digest of the protocol:
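Cells were dosed with test chemical, cultured 24 h, fixed with 10% TCA, then stained with 0.1% SRB and read at 560 nm. The fibroblasts were human foreskin primary cells, and DMSO served as baseline.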

Read-out in assay [12]: TIMP metallopeptidase inhibitor 1 (TIMP1), TIMP1 (gene 7076)
Briefly: BSK_hDFCGF_TIMP1: BioMAP Diversity Plus: hDFCGF Assay for TIMP metallopeptidase inhibitor 1 (TIMP1) Biomarker Activity (AID 2283062). Particulars: primary human foreskin fibroblasts; actives raise or lower the signal. A digest of the protocol:
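Fibroblasts from human foreskin are treated with test chemical and harvested at 24 h. TIMP-1 is quantified by ELISA, and gain or loss of signal is scored against DMSO.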

Read-out in assay [13]: Monokine induced gamma interferon (MIG), CXCL9 (gene 4283)
Briefly: BSK_hDFCGF_MIG: BioMAP Diversity Plus: hDFCGF Assay for Monokine induced gamma interferon (MIG) Biomarker Activity (AID 2283063). Particulars: primary human foreskin fibroblasts; actives raise or lower the signal. The gist of the method:
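MIG signal, determined by ELISA, reflects 24 h chemical exposure of human skin primary fibroblasts. DMSO serves as negative control and baseline.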

Read-out in assay [14]: Matrix Metallopeptidase 1 (MMP1), MMP1 (gene 4312)
Briefly: BSK_hDFCGF_MMP1: BioMAP Diversity Plus: hDFCGF Assay for Matrix Metallopeptidase 1 (MMP1) Biomarker Activity (AID 2283064). As to conditions: primary human foreskin fibroblasts; actives raise or lower the signal. A digest of the protocol: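 Human foreskin fibroblasts exposed to chemical for 24 h; MMP1 detected by ELISA, with DMSO as baseline for bidirectional fitting.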

Read-out in assay [15]: Vascular cell adhesion molecule 1 (VCAM1), VCAM1 (gene 7412)
In words: BSK_hDFCGF_VCAM1: BioMAP Diversity Plus: hDFCGF Assay for Vascular cell adhesion molecule 1 (VCAM1) Biomarker Activity (AID 2283065).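 For AC50: VCAM-1 protein level quantified by ELISA after 24 h chemical exposure.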 Particulars: primary human foreskin fibroblasts; actives raise or lower the signal. A digest of the protocol: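 Cells are dosed, cultured for 24 h, then VCAM-1 is quantified by ELISA; signal increases and decreases are both fitted relative to DMSO.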

Read-out in assay [16]: Plasminogen activator inhibitor-1 (PAI1), SERPINE1 (gene 5054)
In words: BSK_hDFCGF_PAI1: BioMAP Diversity Plus: hDFCGF Assay for Plasminogen activator inhibitor-1 (PAI1) Biomarker Activity (AID 2283066). As to conditions: primary human foreskin fibroblasts; actives raise or lower the signal. A digest of the protocol: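 Fibroblasts from human foreskin were treated with test chemical. After 24 h, PAI-1 was measured by ELISA. Activity was fitted in both directions relative to DMSO.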

Read-out in assay [17]: Intercellular Adhesion Molecule 1 (ICAM1), ICAM1 (gene 3383)
Briefly: BSK_KF3CT_ICAM1: BioMAP Diversity Plus: KF3CT Assay for Intercellular Adhesion Molecule 1 (ICAM1) Biomarker Activity (AID 2283067). Particulars: primary human keratinocytes with fibroblasts; actives raise or lower the signal. A digest of the protocol: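 Dose the keratinocyte/fibroblast co-culture, wait 24 h, measure ICAM-1 by ELISA, then fit increases or decreases against DMSO. Cytotoxicity is checked in parallel cultures by SRB total-protein staining.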

Read-out in assay [18]: Interferon-gamma inducible Protein 10 (IP10), CXCL10 (gene 3627)
Briefly: BSK_KF3CT_IP10: BioMAP Diversity Plus: KF3CT Assay for Interferon-gamma inducible Protein 10 (IP10) Biomarker Activity (AID 2283068). As to conditions: primary human keratinocytes with fibroblasts; actives raise or lower the signal. A digest of the protocol: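 In a primary skin co-culture of keratinocytes and fibroblasts, IP-10 is quantified by ELISA at 24 h after dosing. SRB staining of parallel wells monitors overt toxicity. Curves are fitted both directions against DMSO.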

A short description of assay [19]: BSK_KF3CT_SRB: Viability Assessment in the BioMAP Diversity Plus: KF3CT Assay (AID 2283069).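 Note: fitted for both signal gain and loss against DMSO baseline.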 Particulars: primary human keratinocytes with fibroblasts. The gist of the method:
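Overt cytotoxicity is assessed as total protein by sulforhodamine B staining in parallel human skin co-cultures at 24 h after dosing. DMSO serves as negative control and baseline.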

Assay [20] in a line: BSK_hDFCGF_Proliferation: Cell Proliferation Assessment in the BioMAP Diversity Plus: hDFCGF Assay (AID 2283059).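 Note: curves fitted for both rise and fall of signal versus DMSO baseline.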 As to conditions: primary human foreskin fibroblasts. A digest of the protocol:
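Primary human foreskin fibroblasts, sub-confluent; […]; 10% TCA fix, 0.1% SRB stain, A560 total protein. Gain/loss fitted bidirectionally vs DMSO control.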

For the compound `Clc1cc(Cl)c(Cl)c(Cl)c1Cl`, the outcome in assay [1], in assay [2], in [3], in [4], in assay [5] and in assay [6] was inactive. Besides, the result in [7], in assay [8], in assay [9], in assay [10], in [11] and in [12] was inactive. Also, the result in assay [13], in assay [14], in [15], in [16], in assay [17] and in assay [18] was inactive. Further, in assay [19], the outcome was inactive.

For orientation: AC50 means the midpoint of the concentration-response curve, whichever way the signal moves. Regarding `CC=C(C)C(C)=O`, the outcome in [1], in assay [3], in assay [4], in assay [5], in assay [6] and in assay [8] was inactive. Moreover, the outcome in [9], in assay [10], in assay [11], in assay [12], in assay [13] and in [14] was inactive. The outcome in assay [16], in assay [17], in [18] and in assay [19] was inactive. Moreover, the AC50 is 3.97 µM (active) in assay [2], 3.97 µM (active) in [7], 20 µM (active) in [20] and 6.7 µM (active) in assay [15].

For the compound `CC(C)c1cccc(C(C)C)c1N`, the result in assay [1], in assay [2], in [3], in [4], in [5] and in assay [6] was inactive. Moreover, the outcome in assay [7], in assay [8], in assay [9], in [20], in [10] and in assay [11] was inactive. Besides, the outcome in assay [12], in assay [13], in assay [14], in assay [15], in assay [16] and in assay [17] was inactive. Moreover, the outcome in assay [18] and in assay [19] was inactive.

With `C=CC(=O)NCOCCCC`, the outcome in assay [1], in assay [2], in assay [3], in assay [4], in [5] and in assay [6] was inactive. The outcome in assay [7], in assay [8], in [9], in [20], in assay [10] and in assay [11] was inactive. For the same compound, the result in assay [12], in assay [13], in [14], in assay [15], in assay [16] and in [17] was inactive. In addition, the result in assay [18] and in assay [19] was inactive.

As for `Oc1ccccc1Cc1ccccc1O`, the result in assay [1], in assay [2], in assay [3], in assay [4], in assay [5] and in [6] was inactive. The outcome in [7], in assay [8], in assay [9], in assay [10], in assay [12] and in [13] was inactive. Also, the result in [14], in assay [15], in assay [16], in assay [17], in [18] and in assay [19] was inactive. The half-maximal activity concentration (AC50) is 0.239 µM (active) in assay [6]; 1.22 µM (active) and 191 nM (active) in assay [11].

For the compound `O=C(Cl)c1c(Cl)c(Cl)c(C(=O)Cl)c(Cl)c1Cl`, the outcome in assay [1], in assay [2], in [3], in [4], in assay [5] and in [6] was inactive. The result in assay [7], in [8], in [9], in assay [20], in [10] and in assay [11] was inactive. The result in [12], in assay [13], in assay [14], in assay [15], in assay [17] and in [18] was inactive. In assay [19], the outcome was inactive. Besides, in assay [16], the AC50 is 0.016 µM (active).

For the compound `CCC1(C)C(=O)N(Cl)C(=O)N1Cl` (stereo not drawn), the result in [1], in assay [2], in assay [3], in assay [4], in assay [5] and in assay [6] was inactive. The result in assay [7], in assay [8], in assay [9], in assay [10], in assay [11] and in [12] was inactive. The outcome in assay [13], in [14], in assay [15], in assay [16], in assay [17] and in assay [18] was inactive. Further, the outcome in assay [19] was inactive.
